Assay results published in PubChem BioAssay (NCATS).
Records with an inconclusive call do not appear. Unmarked numbers belong to inactive results. Calls follow the shape of the dose curve; as a rule, active = well fitted activation curve with a large enough effect; inconclusive = small, poorly fitted or top-dose-only effect; inactive = flat fitted curve, though single readings scatter.

Experiment: qHTS for Activators of Parkin Expression: LOPAC Validation Assay (NLuc Reporter) (AID 720572;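 also: 0% = DMSO and 100% = positive control compound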)
Settings: Parkin promoter NanoLuc reporter cells, luminescence; series mostly up to 46.1 µM; activation: at the top concentration
Excerpt: Parkin is an E3 ubiquitin ligase localized in the cytosol of cells expressed in many tissues, including brain, skeletal muscle, heart and liver tissues. One hour after stress induction by mitochondrial uncouplers (which mimic mitochondria damage by decreasing the mitochondrial inner membrane electrochemical gradient that is used to produce ATP), Parkin translocates from the cytosol to mitochondria in many cultured cell types, including neurons and HeLa cells. Administration of other mitochondrial poisons, such as Paraquat and azide in cells lacking mitochondrial DNA (mtDNA), induces Parkin translocation to mitochondria. […] It was proposed that Parkin (together with Pink1) mediates a mitochondrial quality control pathway to maintain organelle population fidelity by removing damaged mitochondria. Understanding the normal physiologic role of Parkin (and Pink1) may uncover novel treatment strategies for sporadic Parkinson's disease patients with mutation in these genes.
A cell based qHTS in 1536 well format was developed assess modulation of Parkin expression using a neuronal cell line that stably expresses a stably expresses a luminescent coincidence reporter (FLuc and NLuc reporters) behind the Parkin promoter. The LOPAC library is used to validate the assay for quantitative high-throughput screening. The data herein reports the signal from the NLuc reporter. An increase in this signal = activation of Parkin expression. For this assay , a positive control normalized signal increase corresponding to a high quality qHTS curve class in both luminescent channels is the desired outcome for this assay.
NIH Chemical Genomics Center [NCGC]
NIH Molecular Libraries Probe Centers Network [MLPCN]
Assay Submitter (PI): Richard Youle, National Institute of Neurological Disorders and Strokes (NINDS), NIH
[1] Narendra, D., et al., Parkin is recruited selectively to impaired mitochondria and promotes their autophagy. J Cell Biol, 2008. 183(5): p.
[2] Suen, D.F., et al., Parkin overexpression selects against a deleterious mtDNA mutation in heteroplasmic cybrid cells. Proc Natl Acad Sci U S A, 2010. […] 11835-40.
[3] Cheng K, Inglese J. A coincedence reporter-gene system for high-throughput screening. Nat Methods. 2012: 9(10);937
Five microliters (1,500 cells/well) of the Parkin coincidence reporter cells were seeded to 1536 well assay plates (Greiner Catalog # 789173-F) and incubated at 37 C, 5% CO2 for 24 hours. Compounds (23 nL) were pinned using the Kalypsys robotic system equipped with 1536 pin head adaptor in 7-point dose response. The assay plates were incubated for additional 24 hr at 37 C, 5% CO2 followed by a volume reduction in each well to 2 uL using an automated plate washer/aspirator. Following the volume reduction,2 uL of FLuc detection reagent and plates were incubated for 10 minutes at room temperature. The FLuc luminescence signal was obtained using the PerkinElmer ViewLux plate imager and then 2 uL of NanoLuc detection reagent was added to the plates. After another 10 minute incubation, NanoLuc signal was obtained using the PerkinElmer ViewLux plate imager as before. Data from each channel was normalized to DMSO (neutral control) and the positive control compounds (100%).

**Q.** Which “activation” value does the source give for `CCCN(CCC)CCc1c[nH]c2ccc(C(N)=O)cc12` here?
**A.** -1.49%

**Q.** For `NNC(N)=O`, which “activation” value is on record?
**A.** -1.2%

**Q.** Which “activation” value does the source give for `C[N+](C)(C)CC#CCOC(=O)Nc1cccc(Cl)c1` here?
**A.** 1.1%

**Q.** With `O=[N+]([O-])c1cc(O)c(O)c([N+](=O)[O-])c1` as the compound, how does the “activation” value read?
**A.** -1.07%

**Q.** For `C=CCN1CCc2cccc3c2[C@H]1Cc1ccc(O)c(O)c1-3`, which “activation” value is on record?
**A.** -15.1%

**Q.** For `O=C1CC[C@@]2(O)C3Cc4ccc(O)c5c4C2(CCN3CC2CC2)[C@H]1O5` (stereo not given in full), which “activation” value is on record?
**A.** -2.44%

**Q.** With `COc1ccc2[nH]cc(CCN)c2c1` as the compound, how does the “activation” value read?
**A.** 9.75%

**Q.** Which “activation” value does the source give for `CCCN(CCC)CCc1ccc(O)c(O)c1` here?
**A.** 2.56%

**Q.** Which “activation” value does the source give for `C=CCN1C[C@@H](C)N([C@H](c2ccc(C(=O)N(CC)CC)cc2)c2cccc(OC)c2)C[C@@H]1C` here?
**A.** -1.01%

**Q.** With `CCNC(=O)[C@H]1O[C@@H](n2cnc3c(N)ncnc32)[C@H](O)[C@@H]1O` as the compound, how does the “activation” value read?
**A.** 0.147%

**Q.** With `C[Se]C[C@H](N)C(=O)O` as the compound, how does the “activation” value read?
**A.** -6.1%

**Q.** Which “activation” value does the source give for `C#CCN[C@H](C)Cc1ccccc1` here?
**A.** -4.4%

**Q.** For `CP(=O)(O)C1=CCNCC1`, which “activation” value is on record?
**A.** -5.02%

**Q.** With `CCCN(CCC)[C@H]1CCc2c(F)ccc(O)c2C1` as the compound, how does the “activation” value read?
**A.** -1.41%

**Q.** For `C[N+]1(C)CCc2cc3c(cc2[C@H]1[C@@H]1OC(=O)c2c1ccc1c2OCO1)OCO3`, which “activation” value is on record?
**A.** 0.0597%

**Q.** For `COc1ccc2c(c1)[C@@]13CCCC[C@H]1[C@@H](C2)NCC3`, which “activation” value is on record?
**A.** -6.21%

**Q.** With `CCN(CCCl)Cc1ccccc1Br` as the compound, how does the “activation” value read?
**A.** -7.3%

**Q.** With `CCN1C[C@@]2(COC)C3[C@@H](OC)C4[C@@H]1C3([C@@H]1C[C@]3(O)[C@H](OC(=O)c5ccccc5)[C@@H]1[C@]4(OC(C)=O)[C@@H](O)[C@@H]3OC)[C@H](OC)C[C@H]2O` as the compound, how does the “activation” value read?
**A.** -1.31%

**Q.** For `CC(C)(C)c1cc(C=C(C#N)C#N)cc(C(C)(C)C)c1O`, which “activation” value is on record?
**A.** -13.7%

**Q.** For `CCCn1c(=O)c2[nH]c(C3CCCC3)nc2n(CCCOC(=O)c2ccc(S(=O)(=O)F)cc2)c1=O`, which “activation” value is on record?
**A.** -20.3%

**Q.** With `CC(N)[C@H](O)c1ccc(O)c(O)c1` (stereo not given in full) as the compound, how does the “activation” value read?
**A.** 6.84%

**Q.** Which “activation” value does the source give for `NC(=O)CI` here?
**A.** 25.7%

**Q.** For `CC(C)(C)c1o[nH]c(=O)c1CC(N)C(=O)O` (stereo not given), which “activation” value is on record?
**A.** 2.47%

**Q.** Which “activation” value does the source give for `CC(N)c1cccc(Cl)c1Cl` (stereo not given) here?
**A.** -3.66%

**Q.** For `CN(N=O)c1ccc(O)c(O)c1`, which “activation” value is on record?
**A.** 8.02%

**Q.** For `C[C@H](N)Cc1cccc(C(F)(F)F)c1`, which “activation” value is on record?
**A.** -1.7%

**Q.** With `CC(=O)c1c(O)c(C)c(O)c(Cc2c(O)c3c(c(C(=O)/C=C/c4ccccc4)c2O)OC(C)(C)C=C3)c1O` as the compound, how does the “activation” value read?
**A.** 6.88%

**Q.** Which “activation” value does the source give for `CN1CC[C@@]2(C)c3cc(OC(=O)Nc4ccccc4)ccc3N(C)[C@@H]12` here?
**A.** -3.62%

**Q.** For `CCCC[N+]1(C)C2CC(OC(=O)[C@H](CO)c3ccccc3)CC1C1OC12` (stereo not given in full), which “activation” value is on record?
**A.** -0.476%

**Q.** For `O=S1(=O)N(CCN2CC=C(c3c[nH]c4cc(F)ccc34)CC2)c2cccc3c2N1CCC3`, which “activation” value is on record?
**A.** 12.9%

**Q.** Which “activation” value does the source give for `O=C1C=CC(=O)C=C1` here?
**A.** 3.53%

**Q.** Which “activation” value does the source give for `COc1cc(CC(C)N)c(OC)cc1I` (stereo not given) here?
**A.** 2.65%

**Q.** With `C[C@H](Cc1ccc2c(c1)OC(C(=O)O)(C(=O)O)O2)NC[C@H](O)c1cccc(Cl)c1` as the compound, how does the “activation” value read?
**A.** -2.74%

**Q.** With `NNC(=O)c1ccc(O)cc1` as the compound, how does the “activation” value read?
**A.** -1.1%

**Q.** For `CCS(=O)(=O)Nc1cccc(C(=C2CCCCC2)c2cnc[nH]2)c1`, which “activation” value is on record?
**A.** -0.0303%

**Q.** For `CC(Cc1ccc(OCC(=O)O)cc1)NCC(O)c1cccc(Cl)c1` (stereo not given), which “activation” value is on record?
**A.** 1.11%

**Q.** Which “activation” value does the source give for `CCn1cnc2c(Nc3cccc(Cl)c3)nc(N[C@@H]3CCCC[C@@H]3N)nc21` here?
**A.** -28.1%

**Q.** Which “activation” value does the source give for `COc1ccc2c(c1)c(CCN1CCOCC1)c(C)n2C(=O)c1cccc(Cl)c1Cl` here?
**A.** -8.78%

**Q.** Which “activation” value does the source give for `CC(C)(O)[C@@H]1C2OC(=O)[C@@H]1[C@]1(O)C[C@H]3O[C@]34C(=O)O[C@H]2[C@]14C` (tested in a mixture with another compound) here?
**A.** -2.09%

**Q.** For `NCC(CP(=O)(O)O)c1ccc(Cl)cc1` (stereo not given), which “activation” value is on record?
**A.** 3.62%
